In PubChem BioAssay (NCATS):
Results filed as inconclusive are left out. Unless noted, calls come from the whole dose curve; as a rule, active = well fitted curve in either direction with a large enough effect (not every such curve was filed as active); inconclusive = small, poorly fitted or top-dose-only effect, or another doubt; inactive = flat fitted curve, though single readings scatter.

Legend:
[1] = AP1 Signaling Pathway (AID 357); details: ME-180 AP-1-bla reporter, EGF-induced, beta-lactamase ratio, 5 h; at 17.2 µM (top of the series) unless noted;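 note: ME-180 reporter cells stimulated with EGF at its EC50 level; % is set by controls: 0 for no effect and ±100 for the full control effect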
Summary of the method: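 Titration-series screen for positive or negative modulators of EC50 EGF-induced signaling in ME-180 cells carrying an AP-1-driven beta-lactamase reporter. After 5 hours at 37 degrees Celsius, CCF4 460nm/530nm emission ratio gave %Activity; AC50 values derived.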

[2] = NFAT Signaling Pathway (AID 444); details: Jurkat NFAT-bla M1, carbachol, beta-lactamase ratio, 5 h; at 17.2 µM (top of the series) unless noted;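 note: carbachol stimulus at about its EC50 of 1 µM final; % is set by controls: 0 for no effect and ±100 for the full control effect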
Summary of the method: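 Jurkat cells carrying an NFAT-driven β-lactamase reporter and co-transfected muscarinic M1 receptor were treated with compound plus carbachol (1 uM final, an EC50 level) for 5 h at 37 °C. CCF4 loading followed for 1 h at RT; 460/530 nm ratio gave %activity.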

[3] = Stat Signaling Pathway (AID 446); details: ME-180 (cervical carcinoma) SIE beta-lactamase reporter, IL-6 stimulated, 5 h; at 17.2 µM (top of the series) unless noted;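 note: ME-180 cervical cancer cells given 40 pM IL-6 alongside compound; SIE-controlled beta-lactamase reporter measured as 460/530 nm FRET emission ratio; % is set by controls: 0 for no effect and ±100 for the full control effect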
Summary of the method: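 Normalization used AC90 stimulation (300 pM IL-6) and AC90 inhibition (125 nM pan-JAK inhibitor at 40 pM IL-6). The underlying signal is SIE-driven beta-lactamase in ME-180 cells after 5 h IL-6 exposure with compound.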

[4] = molecular target: Glucocorticoid receptor (Homo sapiens) (UniProt P04150); assay: GR-GFP Redistribution (AID 450;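 active = compounds whose dose series gives a full or clear partial fitted curve of increased nuclear translocation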; note: potency is the fitted concentration of half-maximal effect)
Glucocorticoid receptor (Homo sapiens), sequence (P04150 whole entry, looked up): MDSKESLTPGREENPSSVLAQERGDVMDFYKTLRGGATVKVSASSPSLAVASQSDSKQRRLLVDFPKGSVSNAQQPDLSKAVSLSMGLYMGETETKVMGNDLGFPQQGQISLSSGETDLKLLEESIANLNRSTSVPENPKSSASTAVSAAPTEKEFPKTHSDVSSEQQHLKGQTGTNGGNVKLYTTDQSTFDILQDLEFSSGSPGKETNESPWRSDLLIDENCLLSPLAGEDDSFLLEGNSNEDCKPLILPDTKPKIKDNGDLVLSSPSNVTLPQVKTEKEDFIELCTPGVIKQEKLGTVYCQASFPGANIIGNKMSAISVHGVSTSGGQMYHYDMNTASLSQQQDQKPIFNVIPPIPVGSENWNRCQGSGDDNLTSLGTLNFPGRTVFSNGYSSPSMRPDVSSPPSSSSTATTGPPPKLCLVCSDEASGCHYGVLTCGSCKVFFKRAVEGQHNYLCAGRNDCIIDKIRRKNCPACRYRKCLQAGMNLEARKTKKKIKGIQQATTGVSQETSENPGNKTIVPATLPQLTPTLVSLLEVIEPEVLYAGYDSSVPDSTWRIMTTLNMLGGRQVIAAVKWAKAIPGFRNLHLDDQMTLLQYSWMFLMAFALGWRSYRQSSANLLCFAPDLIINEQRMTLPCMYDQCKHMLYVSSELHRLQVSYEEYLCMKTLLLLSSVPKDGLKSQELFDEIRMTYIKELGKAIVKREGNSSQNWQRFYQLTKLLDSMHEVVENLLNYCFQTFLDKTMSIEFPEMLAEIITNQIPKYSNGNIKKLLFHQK

Clc1ccc2nc(CSc3nc4ccccc4o3)cn2c1
inactive: activity change, negative = inhibition [1] -4.14% | activity change, negative = inhibition [2] 1.67% | activity, negative = inhibition [3] -8.83% | Potency [4] > 20.6 µM

CC(C)CC(C(=O)O)C(C)CC(=O)Nc1ccn(-c2ccccc2)n1 (stereo not given)
inactive: activity change, negative = inhibition [1] -9.05% | activity change, negative = inhibition [2] 6.76% | activity, negative = inhibition [3] 7.28% | Potency [4] > 20.6 µM

CCOC(=O)CSc1nc(-c2ccncc2)ccc1C#N
inactive: activity change, negative = inhibition [1] -1.16% | activity change, negative = inhibition [2] -7.89% | activity, negative = inhibition [3] 3.41% | Potency [4] > 20.6 µM

CCc1[nH]c(=O)c(C#N)c2c1CSC(C)(C)C2
inactive: activity change, negative = inhibition [1] 5.95% | activity change, negative = inhibition [2] 3.33% | activity, negative = inhibition [3] 9.69% | Potency [4] > 20.6 µM

Cc1ccc(-c2nnc(-c3cccc(Br)c3)o2)cc1
inactive: activity change, negative = inhibition [1] 14.2% | activity change, negative = inhibition [2] -11.6% | activity, negative = inhibition [3] 12.4% | Potency [4] > 20.6 µM

O=C(Nc1ccccn1)NC(C(F)(F)F)C(F)(F)F
inactive: activity change, negative = inhibition [1] -3.59% | activity change, negative = inhibition [2] 6.68% | activity, negative = inhibition [3] -3.68% | Potency [4] > 20.6 µM

CN(C)CCCN(CCCNC(=O)/C=N/O)Cc1ccccc1
inactive: activity change, negative = inhibition [1] -5.3% | activity change, negative = inhibition [2] -11.6% | activity, negative = inhibition [3] 17.4% | Potency [4] > 20.6 µM

O=C(CC(c1ccc(F)cc1)c1ccco1)N1CCCC1 (stereo not given)
inactive: activity change, negative = inhibition [1] -6.27% | activity change, negative = inhibition [2] -22.2% | activity, negative = inhibition [3] -1.51% | Potency [4] > 20.6 µM

CCOC(=O)CNS(=O)(=O)c1cc(-c2n[nH]c(=O)c3ccccc23)ccc1C
inactive: activity change, negative = inhibition [1] -5.55% | activity change, negative = inhibition [2] 5.83% | activity, negative = inhibition [3] -10.1% | Potency [4] > 20.6 µM

C=CCNc1nc(C2(C)CC3(CC(C)(C)OC3=O)C(=O)O2)cs1 (stereo not given)
inactive: activity change, negative = inhibition [1] -3.51% | activity change, negative = inhibition [2] -7.31% | activity, negative = inhibition [3] -18.1% | Potency [4] > 20.6 µM

O=C(CSc1nc2ccccc2s1)Nn1cnnc1
inactive: activity change, negative = inhibition [1] 3.59% | activity change, negative = inhibition [2] 2.13% | activity, negative = inhibition [3] 5.58% | Potency [4] > 20.6 µM

O=C(Nn1cnnc1)C(c1ccccc1)c1ccccc1
inactive: activity change, negative = inhibition [1] 13.7% | activity change, negative = inhibition [2] -6.95% | activity, negative = inhibition [3] 3.83% | Potency [4] > 20.6 µM

CC1CN(C2CCN(S(=O)(=O)Cc3ccccc3)CC2)CC(C)O1 (stereo not given)
inactive: activity change, negative = inhibition [1] 3.47% | activity change, negative = inhibition [2] -2.24% | activity, negative = inhibition [3] 5.06% | Potency [4] > 20.6 µM

O=C1OC2CCC1(c1ccccc1)C2 (stereo not given)
inactive: activity change, negative = inhibition [1] -4.71% | activity change, negative = inhibition [2] 10% | activity, negative = inhibition [3] -3.95% | Potency [4] > 20.6 µM

C=CCc1cccc(/C=N/n2cnnc2)c1O
inactive: activity change, negative = inhibition [1] -1.43% | activity change, negative = inhibition [2] -2.18% | activity, negative = inhibition [3] 7.8% | Potency [4] > 20.6 µM

Cc1cc(=O)oc2cc(OCCSCCN3CCOCC3)ccc12
inactive: activity change, negative = inhibition [1] -6.35% | activity change, negative = inhibition [2] 3.73% | activity, negative = inhibition [3] -0.537% | Potency [4] > 20.6 µM

O=CN1CCN(C(=O)CN2C(=O)c3ccccc3C2=O)CC1
inactive: activity change, negative = inhibition [1] 10.2% | activity change, negative = inhibition [2] 11.9% | activity, negative = inhibition [3] 6.47% | Potency [4] > 20.6 µM

CC(C)NCc1c(O)c(Br)cc2oc3c(c12)CCCC3
inactive: activity change, negative = inhibition [1] 28.5% | activity change, negative = inhibition [2] 0.46% | activity, negative = inhibition [3] 5.85% | Potency [4] > 20.6 µM

CC(=O)C1=C(NC(=O)c2ccccc2F)C[C@@H]2[C@H]1C2(C)C
inactive: activity change, negative = inhibition [1] -3.24% | activity change, negative = inhibition [2] -24.2% | activity, negative = inhibition [3] 18.8% | Potency [4] > 20.6 µM

Clc1ccc(-n2ncc3c(NCc4ccco4)ncnc32)cc1
inactive: activity change, negative = inhibition [1] -19.6% | activity change, negative = inhibition [2] 1.57% | activity, negative = inhibition [3] -20.9% | Potency [4] > 20.6 µM
